From ChEMBL document CHEMBL1157539, “Thousands of chemical starting points for antimalarial lead identification” (Nature, 2010) come the findings set out here.

Common to all, as to assay type: functional
Assay [1] relates to Plasmodium falciparum. Briefly: GSK_TCMDC: Inhibition of Plasmodium falciparum 3D7 in whole red blood cells, using parasite LDH activity as an index of growth. Test compounds present at 2uM.
For assay [2], the system named is Plasmodium falciparum. Kind of assay: GSK_TCMDC: Inhibition of Plasmodium falciparum Dd2 in whole red blood cells, using parasite LDH activity as an index of growth. Test compounds present at 2uM.
The test system of a further assay is HepG2. Briefly: GSK_TCMDC: Percent inhibition of human HepG2 cell line. Test compounds present at 10uM.

What is called Inhibition is the change of the read-out against control, counted positive when it falls. A higher Inhibition goes with a strong effect. On to `COc1ccc2nccc(N3CCC(CCNCc4ccc5c(n4)NC(=O)CO5)CC3)c2n1.Cl`, for which the Inhibition was found to be 100% with Plasmodium falciparum [1], 72% with Plasmodium falciparum [2] and 19% with HepG2.
Regarding `N#CC(c1ccc(Br)cc1)c1ccc2c(C(F)(F)F)cc(C(F)(F)F)nc2n1` (stereo not given), the Inhibition is 100% with Plasmodium falciparum [1], 98% in the assay with Plasmodium falciparum [2] and 75% in the assay with HepG2.
The corresponding values for `O=C(NC1CCN(CC2(c3ccccc3)CCCC2)CC1)c1n[nH]cc1Cl` are 83%, 87% and 0%.
The corresponding values for `COc1ccc(-c2nc(NC(=O)Cc3coc4cc(OC)ccc34)sc2C)cc1` are 100%, 77% and 9%.
On to `COc1cc2c(cc1OC)CN(c1cc(N)c3cc(OC)c(OC)cc3n1)CC2.CS(=O)(=O)O`, for which the Inhibition in the assay on Plasmodium falciparum [1] is given as 100%; in the assay on Plasmodium falciparum [2] it was 99%; in the assay with HepG2, 23%.
For `O=C(COc1ccccc1)NC1CCN(c2ccnc3cc(Cl)ccc23)C1.O=C(O)C(F)(F)F` (stereo not given), the results for the Inhibition in the assay on Plasmodium falciparum [1], in the assay with Plasmodium falciparum [2] and in the assay with HepG2 were 100%, 35% and 22%, respectively.
With `CN(C)CCNC(=O)NC1CN(c2ncnc3cc(-c4ccccc4)sc23)C1.O=C(O)C(F)(F)F`, the Inhibition is given as 100% in the assay on Plasmodium falciparum [1], 39% in the assay on Plasmodium falciparum [2] and 7% in the assay on HepG2.
As for `N#C/N=C(\NCCCCCCCCN/C(=N\C#N)NCCSCc1csc(N=C(N)N)n1)NCCCSc1csc(N=C(N)N)n1`, the Inhibition in the assay with Plasmodium falciparum [1] is reported as 91%; in the assay on Plasmodium falciparum [2], 24%; in the assay with HepG2 it was 0%.
The matching figures for `COc1cc(CN2CCC(CO)(Cc3cccc(C(F)(F)F)c3)CC2)c(Cl)cc1O`: 99%, 64% and 12%.
On to `Cc1c(Cn2ncc(N3CCC(N)CC3)c(Cl)c2=O)cccc1NC(=O)Nc1ccc(-c2ccccc2)cc1.O=C(O)C(F)(F)F`, for which the Inhibition with Plasmodium falciparum [1] is recorded as 97%; in the assay on Plasmodium falciparum [2], 43%; with HepG2, 19%.
In the case of `CC1(C)N=C(NC(=O)Nc2ccc([N+](=O)[O-])cc2)N=C(N)N1OCc1cccc2ccccc12`, the results for the Inhibition in the assay with Plasmodium falciparum [1], with Plasmodium falciparum [2] and in the assay on HepG2 were 97%, 21% and 35%, respectively.
For `O=C(NCC1CC1)C1Cc2c([nH]c3ccc(Br)cc23)C2(CCN(CCc3ccccc3)CC2)N1` (stereo not given), the Inhibition in the assay on Plasmodium falciparum [1] was found to be 88%; with Plasmodium falciparum [2], 25%; with HepG2 it was 14%.
For `CNc1cc(-c2ccc3ccnc(N)c3c2)nc(N)n1.O=CO`, the results for the Inhibition in the assay on Plasmodium falciparum [1], with Plasmodium falciparum [2] and in the assay on HepG2 were 100%, 81% and 23%, respectively.
The corresponding values for `COC(=O)C1=CNC=C(C(=O)OC)C1c1ccc(Cl)c([N+](=O)[O-])c1` are 93%, 79% and 0%.
In the case of `O=C(/C=C/c1ccc(Cl)c(Cl)c1)N1CCC(CCCN2CCC(c3c[nH]c4ccc(O)cc34)CC2)CC1`, the Inhibition is reported as 100% with Plasmodium falciparum [1], 99% in the assay on Plasmodium falciparum [2] and 60% in the assay on HepG2.
Turning to `Br.Oc1ccc(CCNCCCCNCCc2ccc(Cl)cc2)cc1O`, the Inhibition worked out at 94% in the assay on Plasmodium falciparum [1], 0% in the assay with Plasmodium falciparum [2] and 33% in the assay on HepG2.
Turning to `Cc1ccc(NC(=O)c2ccc(CN3CCCN(Cc4cccc(C#N)c4)CC3)cc2)cc1F.O=C(O)C(F)(F)F`, the Inhibition in the assay with Plasmodium falciparum [1] amounted to 98%; in the assay with Plasmodium falciparum [2], 19%; in the assay on HepG2 it was 49%.
The matching figures for `N#Cc1ccc(N/C(=N\c2cccc(Cl)c2Cl)NCc2ccc(Cl)cc2Cl)c(O)c1`: 97%, 75% and 3%.
`O=C(C=Cc1ccc(Cl)c(Cl)c1)NCCCCCN1CCC(CCCNC(=O)c2ccc3c(c2)OCO3)CC1`: the Inhibition in the assay on Plasmodium falciparum [1] is recorded as 98%; in the assay on Plasmodium falciparum [2] it was 64%; in the assay on HepG2, 38%.
The corresponding values for `CCC1CCCCN1S(=O)(=O)c1ccc(NC(=O)c2cc(C)on2)cc1` (stereo not given) are 86%, 53% and 0%.
